Screens: PubChem BioAssay, Broad Institute
Hits are enriched below; roughly 6.8% of the tested compounds scored in any of these assays.
Pf Dd2 inh: P. falciparum Dd2 growth inhibitors, primary screen, SYBR Green fluorescence, single dose replicates; 72 h; active compounds read low; activity change, % at 10 µM; 94,000 compounds, 2.3% hits; in the data active = activity change below about -80%; inconclusive = no clear call, values can overlap the other calls
C diff HTS: C. difficile growth inhibitors, primary screen, HTS. growth activity, negative = inhibition, % at 16 µg/mL (by protocol). 86,000 compounds, 0.25% hits. Clostridium difficile clinical isolate growth, OD600, 24 h; active compounds read low;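 active = mean growth activity at or below -80% and every replicate also at or below -80%; inconclusive = mean at or below -80% but some replicate above -80%; inactive = mean growth activity above -80%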;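 also: 0% = DMSO wells and -100% = levofloxacin 16 µg/mL wells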
T cruzi growth-1: T. cruzi intracellular proliferation inhibitors, primary screen, cell-based, beta-gal Tulahuen parasites, NIH3T3 host, luminescence. 77,000 compounds, 5.9% hits. inhibition, % at 8.34 µM. AID 624255, 2012. T. cruzi beta-gal in NIH3T3, GalScreen luminescence, 90 h;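 active = mean inhibition above about 93%, with at least 55% of replicates each passing it, limit read from the data, passing the limit was not always enough; inconclusive = only one of those two conditions holds; inactive = neither condition holds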
T cruzi growth-2: T. cruzi intracellular proliferation inhibitors, confirmation, cell-based, NIH3T3 host, beta-gal parasite, luminescence, cherry-pick | shares compounds with T cruzi growth-1 | T. cruzi beta-gal in NIH3T3, GalScreen luminescence, 90 h | inhibition, % at 8.35 µM | 5,600 compounds, 72% hits;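 active = mean replicate inhibition above about 95% and at least 55% of replicates individually reaching it, limit read from the data; inconclusive = only one of the two criteria is met; inactive = neither criterion is met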
T cruzi growth-3: inhibitors of intracellular T. cruzi replication, confirmation, NIH3T3 host cells, beta-gal parasites, cherry-pick, set 2. inhibition, % at 2.09 µM. shares compounds with T cruzi growth-1. T. cruzi beta-gal in NIH3T3, GalScreen luminescence, 90 h. 5,600 compounds, 21% hits;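 active = mean inhibition above about 95%, with at least 55% of replicates also reaching it, limit read from the data; inconclusive = meets just one of the two conditions; inactive = meets neither condition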;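 also: plate controls were neutral control median for no effect and positive control median for full effect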
3T3 cytotox: cytotoxicity in mouse NIH/3T3 fibroblasts, confirmation, cytotoxicity control for T. cruzi proliferation inhibitor project, cell-based, cherry-pick, single point; shares compounds with T cruzi growth-1; NIH/3T3 viability, CellTiter-Glo ATP luminescence, 90 h; cytotoxicity (signal decrease), % at 8.35 µM; 5,600 compounds, 14% hits; AID 651742, 2012;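 active = mean signal decrease across replicates above about 35% based on untreated-well scatter, with enough replicates individually passing, limit read from the data; inconclusive = no rule stated though some were filed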;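 also: 0% = median of neutral control wells and 100% = median of positive control wells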
NIH3T3 tox 2: NIH/3T3 fibroblast cytotoxicity, confirmation, cytotoxicity control, cell-based, cherry-pick, single point, set 2 | shares compounds with T cruzi growth-1 | NIH/3T3 viability, CellTiter-Glo ATP luminescence, 90 h | inhibition, % at 24.9 µM | 5,600 compounds, 56% hits | AID 651744, 2012;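 active = mean loss of cell viability signal at or above a set limit, and enough replicates individually reaching it; inconclusive = meets only the mean limit or only the replicate share; inactive = meets neither condition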;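 also: 0% = median of neutral control wells and 100% = median of positive control wells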
Active calls of the source: *; ? = inconclusive; · = no result shown.

SMILES	Pf Dd2 inh	C diff HTS	T cruzi growth-1	T cruzi growth-2	T cruzi growth-3	3T3 cytotox	NIH3T3 tox 2
C[C@H](CO)N1C[C@H](C)[C@H](CN(C)C)Oc2cc(C#CCC3CCCC3)ccc2S1(=O)=O	-51.1	14.1	17.5	·	·	·	·
C[C@@H]1CN([C@H](C)CO)C(=O)c2cccc(NC(=O)CCCCCC(=O)Nc3ccccc3N)c2O[C@@H]1CN(C)S(C)(=O)=O	21.4	-3.0	·	·	·	·	·
CC(C)CN(C[C@@H]1N[C@@H](CO)[C@@H]1c1ccccc1)C(=O)CN(C)C	-24.5	-8.7	-34.4	·	·	·	·
O=C(C1CCC1)N1CCCCN2[C@H](CO)[C@@H](c3ccc(C#CC4CCCC4)cc3)[C@H]2C1	-51.8	11.9	?	87.1	39.2	11.6	104.5*
CCC(=O)N1CCCCN2[C@H](CO)[C@@H](c3ccc(C#Cc4ccccc4)cc3)[C@@H]2C1	14.9	-3.8	85.6	·	·	·	·
C[C@H](CO)N1C[C@H](C)[C@@H](CN(C)C)Oc2ccc(NC(=O)Nc3ccc(F)cc3)cc2C1=O	5.4	3.5	·	·	·	·	·
C[C@@H]1CN([C@@H](C)CO)C(=O)c2cc(NC(=O)Cc3ccccc3)ccc2O[C@@H]1CN(C)Cc1ccc(-c2ccccc2)cc1	15.0	14.0	?	110.8*	58.7	11.7	94.6*
Cc1ccccc1S(=O)(=O)N1CCCCN2[C@@H](CO)[C@H](c3ccc(-c4cccc(F)c4)cc3)[C@@H]2C1	-9.1	47.3	105.9*	88.4	103.5*	55.9*	102.9*
CN(C)CC#Cc1ccc([C@H]2[C@H](CO)N3CCCCN(C(=O)C4CC4)C[C@@H]23)cc1	7.2	4.5	34.6	·	·	·	·
CO[C@H](CN(C)C(=O)C1CCOCC1)[C@@H](C)CN(C(=O)Nc1ccc(C(F)(F)F)cc1)[C@H](C)CO	-10.8	·	72.0	·	·	·	·
C[C@@H]1CN([C@@H](C)CO)C(=O)c2cc(C3=CCCCC3)cnc2O[C@@H]1CN(C)Cc1cccnc1	13.3	6.6	55.0	·	·	·	·
CC=Cc1ccc2n(c1=O)C[C@@H]1[C@@H](CO)[C@H](C(=O)N3CCCCC3)[C@H]2N1C(=O)C1CC1 (mixture of isomers)	1.0	-1.6	54.6	·	·	·	·
COc1cccc(S(=O)(=O)N2CCCCN3[C@H](CO)[C@@H](c4ccc(-c5cccnc5)cc4)[C@@H]3C2)c1	-19.7	-27.7	94.3	·	·	·	·
C[C@H](CO)N1C[C@H](C)[C@H](CN(C)Cc2ccc(C(=O)Nc3ccccc3N)cc2)Oc2ccc(NS(=O)(=O)c3cccs3)cc2C1=O	-85.0*	·	115.0*	103.6*	89.9	14.2	48.5*
CC(C)C#Cc1ccc([C@H]2[C@@H](C#N)N(C(=O)c3ccccn3)[C@H]2CO)cc1	-41.9	4.3	?	99.8*	103.1*	9.1	12.4
CNC[C@H]1OCCCC[C@H](C)Oc2ccc(NC(=O)NC3CCCCC3)cc2C(=O)N([C@@H](C)CO)C[C@@H]1C	30.3	-3.6	20.0	·	·	·	·
CCCC#Cc1ccc2c(c1)O[C@H](CN(C)S(=O)(=O)c1cccc(OC)c1)[C@H](C)CN([C@@H](C)CO)S2(=O)=O	-19.9	·	·	·	·	·	·
C[C@H]1CN([C@@H](C)CO)C(=O)c2cccc(NC(=O)c3nc4ccccc4s3)c2O[C@H]1CN(C)Cc1ccc(-c2ccccc2)cc1	-18.0	4.2	102.2*	102.2*	82.9	25.0	22.2
CCNC(=O)C[C@H]1C=C[C@@H](NC(=O)C2CCC2)[C@@H](CO)O1	·	-0.6	·	·	·	·	·
C[C@@H]1CCCCO[C@@H](CN(C)C)[C@H](C)CN([C@@H](C)CO)C(=O)c2cc(NC(=O)c3ccncc3)ccc2O1	28.5	-4.5	99.9*	-11.3	-37.9	-8.9	-4.5
Cc1noc(C)c1S(=O)(=O)Nc1cccc2c1O[C@@H](CN(C)CC1CC1)[C@@H](C)CN([C@@H](C)CO)C2=O	16.9	-1.6	-21.8	·	·	·	·
C[C@@H]1CN([C@@H](C)CO)C(=O)c2cccc(NS(=O)(=O)c3ccc(F)cc3)c2O[C@H]1CN(C)CC1CCCCC1	5.5	-1.1	·	·	·	·	·
O=C(Nc1ccccc1F)N1CCCCN2[C@H](CO)[C@H](c3ccc(C#Cc4cccnc4)cc3)[C@H]2C1	-48.5	1.5	100.8*	108.9*	64.1	26.8	69.5*
O=C(c1ccc(F)cc1)N1CC(=O)N2[C@H](C1)[C@H](c1ccc(-c3cccnc3)cc1)[C@@H]2CO	-5.9	-3.0	·	·	·	·	·
O=C(c1cccnc1)N1C[C@@H]2[C@H](c3ccccc31)[C@H](CO)N2C(=O)Nc1ccccc1Cl	5.1	-2.0	3.6	·	·	·	·
SMILES	Pf Dd2 inh	C diff HTS	T cruzi growth-1	T cruzi growth-2	T cruzi growth-3	3T3 cytotox	NIH3T3 tox 2
CCC(=O)N1CC2(C1)CN(Cc1cc(F)ccc1F)[C@H](CO)c1c2c2ccc(OC)cc2n1C	-2.7	18.3	·	·	·	·	·
C[C@@H]1CCCCO[C@@H](CN(C)Cc2ccc3c(c2)OCO3)[C@H](C)CN([C@@H](C)CO)C(=O)c2cc(NC(=O)Nc3ccccc3)ccc2O1	-76.1	3.8	83.8	·	·	·	·
COCCNC(=O)C[C@H]1CC[C@@H]2[C@H](COC[C@@H](O)CN2Cc2cccc(-c3ccncc3)c2)O1	9.0	8.5	108.6*	91.6	86.8	-3.3	3.4
C/C=C/c1ccc([C@H]2[C@@H](CO)N3CCCCN(CCC(F)(F)F)C[C@@H]23)cc1	-7.1	3.9	85.2	·	·	·	·
O=S(=O)(Cc1ccccc1)N1CCCCN2[C@H](C1)[C@@H](c1ccc(-c3cncnc3)cc1)[C@@H]2CO	-10.2	-3.7	?	95.7*	17.5	8.4	17.4
CC(=O)N(C)C[C@H]1Oc2cc(-c3ccc(F)cc3)ccc2S(=O)(=O)N([C@H](C)CO)C[C@H]1C	22.8	0.4	-1.3	·	·	·	·
COc1cccc(S(=O)(=O)N(C)C[C@@H]2Oc3cc(C4=CCCCC4)ccc3S(=O)(=O)N([C@@H](C)CO)C[C@H]2C)c1	-44.6	-2.1	·	·	·	·	·
